Compound activity from PubChem BioAssay.
HADH2 inhib = inhibitors of human HADH2 dehydrogenase; recombinant HADH2, NADH fluorescence, beta-hydroxybutyryl-CoA; Potency, µM (highest dose often 57.1 µM), for inactives: at the highest dose activity change, negative = inhibition, hits mostly inhibitors; 3.4% of 73,000 active; AID 886; also: nearly all actives have a fitted effect of over 60% in size
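E. coli-expressed His-tagged HADH2 tested at 20 nM in alkaline Tris buffer (pH 9.0); oxidation of 90 uM beta-hydroxybutyryl-CoA with 1 mM NAD+ tracked fluorimetrically for 4 min.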
FLuc inh = inhibitors of firefly luciferase; P08659; purified firefly luciferase, luminescence, 8 min; Potency, µM (series often up to 57.1 µM), for the others: at the highest dose activity change, negative = inhibition, hits mostly inhibitors; 2.2% of 72,000 active; also: nearly all actives have a fitted effect of over 40% in size
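Substrate buffer containing 10 uM ATP (pH 7.2 imidazole, Mg2+, KCl, detergent, BSA) is dispensed, compound pinned in, then luciferase/luciferin detector mix added. After 8 min at ambient temperature, light output is measured.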
HSD17B inhib = HSD17B dehydrogenase inhibition | Q99714 | recombinant HSD17B10, NADH fluorescence kinetic | Potency, µM (titrated, usually from 57.1 µM), for the others: at the highest dose activity change, negative = inhibition, actives largely listed as inhibitors | 7.6% of 75,000 active;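 also: the protocol describes HADH2 (HSD17B10) and not the HSD17B4 of the title; nearly all actives have a fitted effect of over 70% in size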
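His-tagged E. coli-expressed HADH2 at 20 nM in 100 mM Tris-HCl pH 9.0 with 0.01 % Tween-20, preincubated 15 min with compound at room temperature. Reaction with 1 mM NAD+ and 90 uM beta-hydroxybutyryl coenzyme A; NADH fluorescence (360/450 nm) read kinetically over 4 min, last minus first point.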
ALOX15 inhib = inhibitors of human 15-lipoxygenase (ALOX15). P16050. purified 15hLO-1, xylenol orange hydroperoxide absorbance. Potency, µM (series often up to 57.1 µM), without a hit: top-dose activity change, negative = inhibition, usual class: inhibitors. 1.4% of 74,000 active. AID 887; also: nearly all actives have a fitted effect of over 55% in size
Target sequence (P16050 whole entry, looked up): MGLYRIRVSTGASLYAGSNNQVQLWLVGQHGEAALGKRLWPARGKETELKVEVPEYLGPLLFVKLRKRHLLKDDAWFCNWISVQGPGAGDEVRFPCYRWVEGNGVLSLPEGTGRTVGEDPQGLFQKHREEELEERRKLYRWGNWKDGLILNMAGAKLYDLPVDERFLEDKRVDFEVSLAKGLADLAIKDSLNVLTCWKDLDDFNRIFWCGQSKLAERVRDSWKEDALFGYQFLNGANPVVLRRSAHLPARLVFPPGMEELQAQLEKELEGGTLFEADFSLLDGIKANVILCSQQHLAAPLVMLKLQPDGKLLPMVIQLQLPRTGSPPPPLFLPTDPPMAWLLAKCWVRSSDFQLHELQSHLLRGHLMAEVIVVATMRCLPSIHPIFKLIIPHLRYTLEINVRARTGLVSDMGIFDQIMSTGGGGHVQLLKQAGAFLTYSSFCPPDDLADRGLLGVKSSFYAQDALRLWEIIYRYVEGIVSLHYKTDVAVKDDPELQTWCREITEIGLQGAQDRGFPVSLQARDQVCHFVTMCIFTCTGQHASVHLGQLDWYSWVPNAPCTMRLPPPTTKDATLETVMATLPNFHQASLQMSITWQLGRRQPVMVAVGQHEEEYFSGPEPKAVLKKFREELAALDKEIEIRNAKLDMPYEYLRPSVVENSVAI
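40 nM 15hLO-1 + cpd, 15 min RT; start w/ 50 uM AA (final), 6 min RT; stop/detect w/ 200 uM XO + 300 uM Fe(II) in 50 mM H2SO4, 30 min; A573/A405. Buffer 25 mM Hepes pH 7.5, 0.01% Triton X-100. No-enzyme wells as negative control.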
Bst PK mod = alters activity of Bacillus stearothermophilus pyruvate kinase; 1.2% of 51,000 active; purified pyruvate kinase, luminescence ATP production; ribose 5-phosphate activator present at AC10; Potency, µM; AID 361; in the data active = potency below about 11 µM; inconclusive = mostly about 12 µM to 25 µM;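 the screen sought inhibitors and activators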;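 also: scaled between full activation by ribose 5 phosphate and full inhibition by luteolin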
ERK AVP inh = blocks ERK signaling stimulated by vasopressin. AID 995. HEK293-V1b, vasopressin-stimulated pERK AlphaScreen. Potency, µM (highest dose often 57.5 µM), inactives show at the highest dose activity, negative = inhibition, most hits filed as inhibitors. 0.99% of 72,000 active; also: nearly all actives have a fitted effect of over 55% in size
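HEK293 cells stably expressing V1b receptor, seeded overnight in 1% FBS, were treated with compounds for 30 min at 37C, then stimulated 5 min with 25 nM vasopressin; phospho-ERK read by AlphaScreen SureFire after lysis.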
Active calls of the source: *; i = inactive; u = inconclusive; x = no result given; ! = not active in a repeat; [ ] = remark or other dose. Shown are actives, neighbours in structure and some others; about 11% of the full set was active somewhere. Unless noted, calls follow the shape of the dose curve; as a rule, active = well fitted curve in the direction sought with a large enough effect; inconclusive = small, poorly fitted or top-dose-only effect, or another doubt; inactive = no such curve, though single readings can be large; an effect the other way counts as inactive or inconclusive. Unless noted, % is scaled to controls: 0 for no effect and ±100 for the full control effect; potency is read from the fitted curve at half-maximal effect.

SMILES	HADH2 inhib	FLuc inh	HSD17B inhib	ALOX15 inhib	Bst PK mod	ERK AVP inh
CCN=C(N)CSS(=O)(=O)O	u	0%[11.4 µM]	-6%[11.4 µM]	-9%[11.4 µM]	x	7%[11.5 µM]
Cc1ccc(C)c2[nH]c(=O)c(C(c3nnnn3CCc3ccccc3)N3CCOCC3)cc12 (stereo not given)	-19%	-3%	u	5%	>57	-21%
c1ccc(-c2noc(C34CC5CC(CC(C5)C3)C4)n2)nc1	8%	16µM*	19%	-2%	x	2%
CCCC(=O)Nc1cc(-c2cn3cccnc3n2)ccc1OC	2%	-3%	32µM*	8%	>57	13%
N#Cc1cnn(-c2ccccc2)c1N	-3%	1%	3%	6%	>57	-8%
Cc1cc(=O)oc2c(CN3CCOCC3)c(O)ccc12	195%	1%	25µM*	4%	x	-3%
CCCN1CC=C2C(C#N)=C(N)C(C#N)(C#N)C(c3cccc(OC)c3OC)C2C1 (stereo not given)	u	-1%	25µM*	-26%	>57	18%
CO[C@H]1COC(=O)[C@H]2CCCN2C(=O)C/C=C\[C@@H](C)[C@H](OC)COC(=O)C/C=C\[C@@H]1C	-4%[11.4 µM]	0%[11.4 µM]	2%[11.4 µM]	2%[11.4 µM]	x	1%[11.5 µM]
Cn1c(Sc2ccc(-c3cccnc3)n2C)ccc1-c1cccnc1	u	4%[11.4 µM]	-16%[11.4 µM]	1%[11.4 µM]	x	12%[11.5 µM]
COc1ccc(S(=O)(=O)n2nc(-c3cc(OC)c(OC)c(OC)c3)cc2N)cc1OC	-6%	0%	0%	-2%	x	-17%
CN(C)CCCc1cc(C(=O)Nc2ccc(-c3ccncc3)cc2)ccc1O	-2%	1%	-15%	u	x	-8%
Cc1cc(NC(=O)c2ccc3c(c2)OCCO3)no1	4%	2µM*	4%	1%	3*	-1%
CCCCCC(=O)c1cc(CC(C(=O)OC)C(=O)OC)cc2cc(OC)c(OC)cc12	8%[11.4 µM]	x	1%[11.4 µM]	-2%[11.4 µM]	x	28%[11.5 µM]
CN1CCN(c2nc(-c3cccc(C#N)c3)nc3ccccc23)CC1	1%	2%[2.29 µM]	-5%	-7%	x	-22%
CC1=C(C(=O)O)N2C(=O)[C@@H](NC(=O)[C@@H](N)C3=CCC=CC3)[C@@H]2SC1	u	0%	u	17%	x	1%
O=C(O)C[n+]1ccccc1	-1%[11.4 µM]	-1%[11.4 µM]	2%[11.4 µM]	0%[11.4 µM]	x	23%[11.5 µM]
O=C(O)C1C(C(=O)O)C(C(=O)O)C1C(=O)O (stereo not given)	6%[11.4 µM]	1%[11.4 µM]	8%[11.4 µM]	5%[11.4 µM]	x	-5%[11.5 µM]
Cn1c(C(=O)Nc2ccc3c(c2)OCO3)cc2sccc21	-21%	7.9µM*	-12%	-26%	6.4*	u
O[C@@H](COc1cccc2ccccc12)CN1CCOCC1	9%[11.4 µM]	1%[11.4 µM]	5%[11.4 µM]	3%[11.4 µM]	x	-8%[11.5 µM]
CN(C)c1ccc(CNC(=O)[C@@]2(C)C=C[C@@H](Cc3ccccc3)N2C)cc1	9%	x	u	u	x	-7%
O=C(O)c1ccccc1N[C@H](c1ccccc1)c1ccc2cccnc2c1O	-22%[11.4 µM]	0%[11.4 µM]	4µM*	-15%[11.4 µM]	x	-12%[11.5 µM]
O=C(c1cccn2c(=O)c3ccccc3nc12)N1CCN(Cc2ccc3c(c2)OCO3)CC1	-29%	1%	20µM*	-6%	>57	-14%
Cc1ccccc1-c1nc(CS(=O)(=O)CC(=O)Nc2cc(F)ccc2F)c(C)o1	61%	1%	17%	-20%	x	13µM*
COc1cc(-c2nnn(CC(=O)NC3CCS(=O)(=O)C3)n2)ccc1OCc1ccccc1 (stereo not given)	1%	13µM*	3%	6%	x	1%
CCN1CCCC1CNC(=O)c1ccc(Cc2nc3ccccc3[nH]2)cc1 (stereo not given)	-2%	x	-1%	6%	x	x
SMILES	HADH2 inhib	FLuc inh	HSD17B inhib	ALOX15 inhib	Bst PK mod	ERK AVP inh
CCn1c2ccccc2c2cc(Nc3cc(C)nc4ncnn34)ccc21	-16%	-7%	-17%	-24%	x	25µM*
C(=N\n1cnnc1)/c1ccc2c(c1)OCO2	u	2%	u	2%	x	-13%
Cc1ccccc1Nc1nc(N)nc(COC(=O)c2cccn2C)n1	3%	-12%	-4%	-2%	>57	34%
Cc1ccc(-c2cn3cccnc3n2)cc1NC(=O)c1ccc(Br)o1	25µM*	-2%	25µM*	9%	>57	-3%
Cc1oc2c(CN3CCOCC3)c(O)ccc2c(=O)c1-c1ccccc1	44%	0%	32µM*	5%	>57	4%
Cc1cc(=O)oc2cc(OCC(=O)NCCCN3CCOCC3)ccc12	-20%	0%	25µM*	-3%	>57	-14%
Cc1ccc(S(=O)(=O)NC(=O)OC23COCN2COC3)cc1	1%[11.4 µM]	3%[11.4 µM]	7%[11.4 µM]	4%[11.4 µM]	x	-10%[11.5 µM]
NC1(C(=O)O)CCC1	5%	-1%	0%	-28%[25.6 µM]	x	-2%
CCOC(=O)c1[nH]c2ccc(OCC)cc2c1NC(=O)CN1CCCC(C)C1 (stereo not given)	-8%	4%	32µM*	-5%	i	-2%
COc1ccccc1-c1nc(C#N)c(NCc2ccc(F)cc2)o1	u	-3%	32µM*	-12%	>57	-20%
CC(=O)OC[C@@H]1O[C@@H](O/N=C2/C[C@@H](O)[C@@H](O)[C@@H]3[C@@H]4C(=O)N([C@@H](C)c5ccccc5)C(=O)[C@H]4CC[C@H]23)[C@H](OC(C)=O)[C@H](OC(C)=O)[C@@H]1OC(C)=O	14%[11.4 µM]	1%[11.4 µM]	1%[11.4 µM]	7%[11.4 µM]	x	-6%[11.5 µM]
Cc1ccc(-c2nnc(N3CCN(C(=O)c4ccco4)CC3)c3ccccc23)cc1	1%	2%	-27%	-22%	>57	25µM*
O=C(O)C(Oc1ccc2c3c(c(=O)oc2c1)CCC3)c1ccccc1 (stereo not given)	-24%	-1%	25µM*	6%	>57	-17%
O=C(O)CCC(O)=C1S(=O)(=O)OCCOS1(=O)=O	15%[11.4 µM]	1%[11.4 µM]	3%[11.4 µM]	14%[11.4 µM]	x	-4%[11.5 µM]
CCOC(=O)N1CCN(c2ncnc3c2oc2nc(C)c4c(c23)CC(C)(C)OC4)CC1	10%	-1%	-18%	9%	>57	1%
O=c1c(-c2ccccc2)n[nH]c2ccccc12	7%	13µM*	-19%	-4%	i	-4%
COc1ccc2cc3cc(C(=O)NCc4ccccn4)oc3nc2c1	32µM*	-7%	25µM*	-7%	x	27%
COc1ccc2nccc(SCC(=O)O)c2c1	1%[11.4 µM]	0%[11.4 µM]	2%[11.4 µM]	9%[11.4 µM]	x	-4%[11.5 µM]
O=c1[nH]c(CN2CCCCC2)nc2c1C1(CCCCC1)Cc1ccccc1-2	x	2%[25.5 µM]	x	x	>11	x
